Bioassay records: PubChem, several laboratories
Compounds with a hit are over-represented: about 0.98% of the library has one in this group of screens.
MRP1 act: MRP-1 activation; viability increase, % at 10 µM; H69AR cells + doxorubicin, viability rescue, CellTiter-Glo; actives 0.61% (n = 140,000);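 active means viability gain under doxorubicin at or above a set limit, the compound median plus 3 SD, cut at about 4.7% in these data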;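 further: MRP-1 overexpressing cells given doxorubicin 25 µM after compound pretreatment; 18-22 h compound pretreatment then 72 h with doxorubicin before readout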
Calb biofilm kill: kills Candida albicans biofilms | inhibition, % at 6 µM | actives 0.14% (n = 85,000) | C. albicans biofilm + clotrimazole, Alamar Blue | AID 834;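 active means inhibition above 20%; inactive means inhibition below 20%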;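 further: preformed 24 hr biofilms exposed to compound for 48 hr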
MRP resist rev: reverses drug resistance mediated by MRP; actives 0.04% (n = 85,000); H69AR cells + 2 uM doxorubicin, CellTiter-Glo, 72 h; differential viability (reversal), % at 10 µM; AID 602;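 active means viability drop by adding the cancer drug above about 55%, with treated viability meeting a 40% cutoff, limit read from the data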;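 further: larger differential means the compound sensitizes cells more to doxorubicin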
SDO1 yeast rescue: compounds rescuing growth of sdo1-depleted yeast, bone marrow failure model | S. cerevisiae sdo1-depleted JHY4D growth rescue, OD600 30 h; hits give high values; pdr5 snq2 efflux-pump mutant strain | z-score at 10 µM | actives 0.21% (n = 140,000) | AID 817;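 active means z-score above 3 at both the 24 hr and the 30 hr optical density reads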
Of the large screens only hits and unclear results are named; the others gave an inactive call.

Cn1nc(-c2ccc(C(=O)O)cc2)c2ccccc2c1=O	none
CCc1nnc(NC(=O)c2ccc(S(=O)(=O)N3CCCCCC3)cc2)s1	MRP1 act 5.4
CCc1nnc(NC(=O)[C@@H](NC(=O)c2cccc(S(=O)(=O)N(CC)CC)c2)C(C)C)s1	MRP1 act 5.2 (no result: Calb biofilm kill, MRP resist rev)
CCc1ccc(/C=C2\SC(=S)N(CCCC(=O)Nc3nccs3)C2=O)cc1	none (no result: Calb biofilm kill, MRP resist rev)
COc1ccc(N(C(=O)Cn2nnc3ccccc32)C2(C(=O)NC3CCCC3)CCCCC2)cc1	none (no result: Calb biofilm kill, MRP resist rev)
CC(C)Oc1ccc(CSC(=N)N)cc1	MRP1 act 7.9 (no result: Calb biofilm kill, MRP resist rev)
O=C(/C=C/c1ccc([N+](=O)[O-])cc1)N1CCN(c2ccccc2F)CC1	MRP1 act 35 (no result: Calb biofilm kill, MRP resist rev)
COc1ccc(N=C2C(=O)N3c4c(cccc42)C(C)=CC3(C)C)cc1	none (no result: Calb biofilm kill, MRP resist rev)
COc1ccc(/C=N/n2c(=S)n(C)c3ccccc32)cc1OC	Calb biofilm kill 50
CC(CCc1ccccc1)NC(=O)COC(=O)C1CCC(C(C)(C)C)CC1 (centres undefined)	none (no result: Calb biofilm kill, MRP resist rev)
Cc1ccc(NC(C)c2cc(Cl)ccc2O)cc1 (centres undefined)	Calb biofilm kill 35
C/C(Nc1ccc(Cl)cc1)=C(/C#N)C(N)=O	Calb biofilm kill 50
O=C(CNC(=O)c1ccc(S(=O)(=O)N2CCCC2)cc1)N/N=C/c1c(Cl)cccc1Cl	none (no result: Calb biofilm kill, MRP resist rev)
Cc1ccc(N/N=C(\C#N)C(N)=S)c(C)c1	MRP1 act 8.2 (no result: Calb biofilm kill, MRP resist rev)
Cc1c(Nc2cc(N3CCCCCC3)c3nonc3c2[N+](=O)[O-])c(=O)n(-c2ccccc2)n1C	none (no result: Calb biofilm kill, MRP resist rev)
COC(=O)c1ccc(OC)c(CSc2nnc(COc3ccc(Cl)cc3)o2)c1	MRP1 act 6.9
Cn1c(=O)c(NCCO)c2c3c(cccc31)C(=O)c1ccccc1-2	none
COc1ccc(NC(=O)c2c(F)cccc2F)cc1S(=O)(=O)Nc1ccc(Br)cc1	MRP1 act 6.3 (no result: Calb biofilm kill, MRP resist rev)
CCc1nnc(NC(=O)c2ccc(S(=O)(=O)N3CCCCC3C)cc2)s1 (centres undefined)	none
O=C(NCc1ccccc1Cl)c1ccccc1Oc1ccccc1	none (no result: Calb biofilm kill, MRP resist rev)
CCOC(=O)c1ccc(C(=O)OCC)c(NC(=S)Nc2ccc([N+](=O)[O-])cc2OC)c1	none (no result: Calb biofilm kill, MRP resist rev)
CN=c1scc(-c2cccs2)n1/N=C/c1ccc(O)c(O)c1O	none (no result: Calb biofilm kill, MRP resist rev)
C=CCC(CC=C)(NC(=O)c1cccc(C)c1)c1ccccc1	none (no result: Calb biofilm kill, MRP resist rev)
CCc1cccc(C)c1NC(=O)CNCc1ccccc1	none (no result: Calb biofilm kill, MRP resist rev)
Cc1ccc(OCC(=O)N/N=C/c2c[nH]c3ccccc23)c([N+](=O)[O-])c1	none (no result: Calb biofilm kill, MRP resist rev)
CC(C)(C)c1ccc(C(=O)NNC(=O)c2ccc(Cl)cc2)cc1	none (no result: Calb biofilm kill, MRP resist rev)
CON/C=C(\C=Nc1ccc(Cl)cc1)c1ncc(C(F)(F)F)cc1Cl	none (no result: Calb biofilm kill, MRP resist rev)
Cc1cccc2cc(CN(Cc3cccs3)S(=O)(=O)c3ccc4c(c3)OCCO4)c(=O)[nH]c12	MRP1 act 9.3 (no result: Calb biofilm kill, MRP resist rev)
COc1ccc(Cc2nnc(NC(=O)c3c(-c4ccccc4)noc3C)s2)cc1	none
Cc1cc(C)c(S(C)(=O)=O)c(Sc2ccc(Cl)cc2)n1	MRP1 act 5.4 (no result: Calb biofilm kill, MRP resist rev)
Cc1ccc(/C=N\NC(=O)C2CN(S(=O)(=O)c3ccccc3)CCN2S(=O)(=O)c2ccccc2)cc1 (centres undefined)	none (no result: Calb biofilm kill, MRP resist rev)
Cn1c(=O)n(C/C=C/c2ccccc2)c(=O)c2c1nc1n2CCCN1c1ccc(F)cc1	MRP1 act 5.3
COc1ccc(N(C(=O)Cn2cnc3ccccc32)C(C(=O)NC2CCCCC2)c2ccccc2)cc1 (centres undefined)	MRP1 act 13 (no result: Calb biofilm kill, MRP resist rev)
CCn1c(SCC(=O)N/N=C/c2c[nH]c3ccccc23)nnc1-c1ccc(Cl)cc1	none (no result: Calb biofilm kill, MRP resist rev)
CCOc1ccccc1NC(=S)N(Cc1cc2ccc(C)cc2[nH]c1=O)CC1CCCN1CC (centres undefined)	none (no result: Calb biofilm kill, MRP resist rev)
COc1ccc(-c2csc(NC(=O)c3cc(-c4cccs4)nc4ccccc34)n2)c(OC)c1	MRP1 act 4.8 (no result: Calb biofilm kill, MRP resist rev)
Cc1c(CN(C)C(=O)c2sc3cc(Cl)ccc3c2Cl)cnn1C	none
Cc1ccc(C#CC[N+]2(CC#Cc3ccc(C)cc3)CCCCC2)cc1	none (no result: Calb biofilm kill, MRP resist rev)
Cc1c(NC(=O)CSc2ccc(Cl)cc2)cccc1-c1nc2ncccc2o1	MRP1 act 6.2 (no result: Calb biofilm kill, MRP resist rev)
Cc1cc(C)nc(N/N=C/c2cccc3ccccc23)n1	MRP1 act 5.7 (no result: Calb biofilm kill, MRP resist rev)
c1ccc(N2CCN(c3ccccc3)C2c2cccnc2)cc1	MRP resist rev 60
CC(SC1=NCCS1)C(=O)Nc1nnc(-c2ccc(F)cc2)s1 (centres undefined)	none
NC(=O)c1oc2ccccc2c1NC(=O)C1CCCCC1	Calb biofilm kill 21
Cc1cc(C(=O)Oc2cccnc2)ccc1[N+](=O)[O-]	none (no result: Calb biofilm kill, MRP resist rev)
COc1ccccc1-c1nnc(SC2CCc3ccccc3NC2=O)s1 (centres undefined)	MRP1 act 6.3
CN=c1scc(C)n1/N=C/c1ccc(O)c(O)c1O	MRP1 act 12
Cc1noc(/C=C/N(C)C)c1S(=O)(=O)N1CCCC(C(=O)NC2CCCCC2C)C1 (centres undefined)	MRP1 act 8.6
CC(C)(C)c1ccc(-c2nc(-c3ccncc3)no2)cc1	MRP1 act 6.2
O=C(Nc1ccc(/C=C/c2nc3ccccc3o2)cc1)c1ccc(F)cc1	none (no result: Calb biofilm kill, MRP resist rev)
CC(CCc1ccccc1)NC(=O)CN1CCN(Cc2ccc(Cl)cc2)C1=O (centres undefined)	MRP1 act 7.3
CC(C)NC(=O)CSCc1ccccc1Cl	none
COc1ccc(CNC(=S)NCc2ccc(OC(C)C)cc2)cc1	none (no result: Calb biofilm kill, MRP resist rev)
COC(=O)c1ccc(NC(=O)Cn2nc(SC)n(N)c2=S)cc1	Calb biofilm kill 27
Cc1nc(=O)c(-c2ccccc2)c(C)n1-c1ccc(C(=O)O)cc1	MRP1 act 9.1
Cc1c(C)n(C)c2ccc(C(=O)NCc3cccs3)cc12	MRP1 act 5.5
C/C(=N\NC(=O)c1cccc(S(=O)(=O)Nc2cccc(Cl)c2)c1)c1cccs1	MRP1 act 5.6 (no result: Calb biofilm kill, MRP resist rev)
Cc1cccc(C)c1N1C(=O)c2ccccc2C1=O	Calb biofilm kill 40
Cc1cc(C)n(CCC(=O)N/N=C/c2ccc(O)cc2O)n1	none (no result: Calb biofilm kill, MRP resist rev)
CCN(CC)C(=O)Cn1cnc([N+](=O)[O-])n1	none (no result: Calb biofilm kill, MRP resist rev)
Cc1c(C(=O)OC2CCC(C)CC2)[nH]c2c1C(=O)CCC2 (centres undefined)	MRP1 act 5.2
COC(=O)c1ccc(NC(=O)C(=O)N2CCN(C(=S)Nc3ccc(OC)cc3)CC2)cc1	none (no result: Calb biofilm kill, MRP resist rev)
Cc1cc(C)n(CCC(=O)N/N=C/c2ccccc2O)n1	MRP1 act 5.6 (no result: Calb biofilm kill, MRP resist rev)
CCOC(=O)N1CCC(Nc2c(Nc3ccc(C)c(C)c3)c(=O)c2=O)CC1	MRP resist rev 65
CCCN1C(=O)/C(=N\OCC(=O)NC23CC4CC(CC(C4)C2)C3)c2ccccc21	MRP1 act 5.7 (no result: Calb biofilm kill, MRP resist rev)
N#Cc1c(-c2ccco2)nc(SCC(=O)Nc2cccc(Cl)c2)[nH]c1=O	MRP1 act 5.5
COc1ccc(CCNC(=O)CCn2c(=O)oc3ccccc32)cc1	Calb biofilm kill 21
Cc1ncc([N+](=O)[O-])n1CCOC(=O)NC(NCc1ccccc1)C(Cl)(Cl)Cl (centres undefined)	none (no result: Calb biofilm kill, MRP resist rev)
O=C(COc1ccc(Cl)cc1Cl)NCCC1=CCCCC1	none (no result: Calb biofilm kill, MRP resist rev)
CCN(CC)C(=O)c1cc(C(C)(C)C)c(O)c(C(C)(C)C)c1	none (no result: Calb biofilm kill, MRP resist rev)
Cn1c(=S)n(/N=C/c2ccc3c(c2)OCO3)c2ccccc21	none
Cc1nc(=O)c(-c2ccccc2)c(C)n1Cc1ccccc1	none
O=C(NNC(=S)Nc1cccc(C(F)(F)F)c1)c1cccc(Cl)c1	none (no result: Calb biofilm kill, MRP resist rev)
COc1ccc(-c2ocnc2C(=O)Nc2ccccc2N2CCCCC2)cc1	MRP1 act 7.2
